This is part of a sample that, as a whole, favours compounds with a hit. Of some 79,000 tested, about 15% had one in any assay. Values without a mark were called inactive. Active and inactive are the calls of the source. Rule as the data show it: active = growth inhibition above about 70%; inactive = the rest.
Key:
[1] = NCI Yeast Anticancer Drug Screen. Data for the rad50 strain (AID 155);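 also: 0% = growth of vehicle-only cultures of the same strain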; conditions: S. cerevisiae rad50 strain growth inhibition; at 50.0 µM; hits give high values
Summary of the method: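 Vehicle-treated cultures provide the reference for the growth inhibition reported for compound-exposed, repair-deficient yeast.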

[2] = NCI Yeast Anticancer Drug Screen. Data for the mec2-1 strain (AID 157); conditions: S. cerevisiae mec2-1 strain, at 50.0 µM, hits give high values
Summary of the method: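 Growth inhibition is read against vehicle-treated controls after compound exposure of the mec2-1 yeast strain, which is defective in DNA damage repair or cell cycle control.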

[3] = NCI Yeast Anticancer Drug Screen. Data for the sgs1 mgt1 strain (AID 161);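 also: 0% = growth of cultures given vehicle only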; conditions: S. cerevisiae sgs1 mgt1 strain, at 50.0 µM, hits give high values
Summary of the method: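 This yeast growth screen uses a strain with defined DNA-repair lesions; compound-treated growth is compared with vehicle-treated growth.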

[4] = NCI Yeast Anticancer Drug Screen. Data for the cln2 rad14 strain (AID 165);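 also: 0% = growth equal to vehicle treated cultures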; conditions: S. cerevisiae cln2 rad14 strain, at 50.0 µM, hits give high values
Summary of the method: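 Growth inhibition, relative to vehicle-treated controls, is the read-out. The test organism is a yeast strain with defined genetic alterations, cln2 rad14.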

[5] = NCI Yeast Anticancer Drug Screen. Data for the bub3 strain (AID 167); conditions: S. cerevisiae bub3 mutant strain, at 50.0 µM, hits give high values
Summary of the method: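 Mutant yeast screening strain plus compound; vehicle-treated cultures serve as the 0% inhibition reference.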

[6] = NCI Yeast Anticancer Drug Screen. Data for the mlh1 rad18 strain (AID 175); conditions: S. cerevisiae mlh1 rad18 strain growth inhibition; at 50.0 µM; hits give high values
Summary of the method: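 Cells of a genetically altered yeast strain, deficient in DNA damage repair, were treated with compound. Their growth was then compared with that of vehicle-treated cultures to give inhibition.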

CCCCNc1nnc(N)s1
growth inhibition [1]: 4.65%
growth inhibition [2]: -24.2%
growth inhibition [3]: -10.3%
growth inhibition [4]: -34.5%
growth inhibition [5]: -2.2%
growth inhibition [6]: -27.9%

O=C(O)/C=C\C(=O)Nc1ccccn1
growth inhibition [1]: -30.6%
growth inhibition [2]: -43.8%
growth inhibition [3]: -52.7%
growth inhibition [4]: -2.65%
growth inhibition [5]: -44.9%
growth inhibition [6]: -21.4%

CC(C)C(C)(O)c1ccccc1 (stereo unspecified)
growth inhibition [1]: -3.15%
growth inhibition [2]: -28.8%
growth inhibition [3]: 5.35%
growth inhibition [4]: -10.9%
growth inhibition [5]: 0.35%
growth inhibition [6]: 0.9%

CCOCNC(=O)Nc1ccccc1
growth inhibition [1]: -5.4%
growth inhibition [2]: -15.6%
growth inhibition [3]: 7%
growth inhibition [4]: -37.5%
growth inhibition [5]: 0.35%
growth inhibition [6]: 3.9%

CNCc1ccccc1
growth inhibition [1]: -1.25%
growth inhibition [2]: -2.8%
growth inhibition [3]: -21%
growth inhibition [4]: -23%
growth inhibition [5]: -19.8%
growth inhibition [6]: -3.4%

Nc1ccccc1S(=O)O
growth inhibition [1]: -4%
growth inhibition [2]: 8.55%
growth inhibition [3]: 14.9%
growth inhibition [4]: 7.7%
growth inhibition [5]: -25.9%
growth inhibition [6]: 13.1%

CCOC(=O)c1c(C)[nH]c(-c2csc(N)n2)c1C
growth inhibition [1]: -5.3%
growth inhibition [2]: -1.65%
growth inhibition [3]: 21.4%
growth inhibition [4]: -55.7%
growth inhibition [5]: -9.35%
growth inhibition [6]: -14.8%

O=C(N=Nc1c(O)[nH]c2c(Cl)cc(Cl)cc12)c1ccccc1O
growth inhibition [1]: -1.1%
growth inhibition [2]: -0.55%
growth inhibition [3]: -9.5%
growth inhibition [4]: 12.5%
growth inhibition [5]: -8.95%
growth inhibition [6]: 3.85%

CNC(=O)c1cc(OC)ccc1O
growth inhibition [1]: -25.9%
growth inhibition [2]: -9.7%
growth inhibition [3]: -4.3%
growth inhibition [4]: -32.3%
growth inhibition [5]: -3.6%
growth inhibition [6]: 12.4%

CCCCCCCCCCCCCCCCCCCCCCOC(=O)CCC(=O)OCCCCCCCCCCCCCCCCCCCCCC
growth inhibition [1]: 17.2%
growth inhibition [2]: -44.3%
growth inhibition [3]: 17.4%
growth inhibition [4]: -0.95%
growth inhibition [5]: -10.8%
growth inhibition [6]: 5.75%

COc1ccc(-c2cc(-c3ccccc3)n(-c3ccccc3)n2)cc1
growth inhibition [1]: -0.9%
growth inhibition [2]: 15.1%
growth inhibition [3]: 7.2%
growth inhibition [4]: -2.85%
growth inhibition [5]: 0.8%
growth inhibition [6]: -15.4%

COc1ccccc1C(C)C
growth inhibition [1]: -11.1%
growth inhibition [2]: -3.8%
growth inhibition [3]: -0.85%
growth inhibition [4]: -21.8%
growth inhibition [5]: -6.45%
growth inhibition [6]: -16.2%

CCOC(=O)c1cn(CC)c2c(ccc3cnccc32)c1=O
growth inhibition [1]: -3.55%
growth inhibition [2]: -18.4%
growth inhibition [3]: -18.4%
growth inhibition [4]: 29.6%
growth inhibition [5]: -11%
growth inhibition [6]: 10.2%

CC1=C(C(=O)NNC(=O)c2ccccc2)CC(C(=O)NNC(=O)c2ccccc2)=C(C)N1
growth inhibition [1]: -24.3%
growth inhibition [2]: 14.5%
growth inhibition [3]: 1.85%
growth inhibition [4]: -34.6%
growth inhibition [5]: -13.2%
growth inhibition [6]: -28.6%

Cc1csc(=S)n1C
growth inhibition [1]: -15.2%
growth inhibition [2]: -3.2%
growth inhibition [3]: -17.6%
growth inhibition [4]: -5.8%
growth inhibition [5]: -12%
growth inhibition [6]: 0.4%

CC1=C(C)CP(=O)(c2ccccc2)C1
growth inhibition [1]: 16.6%
growth inhibition [2]: -5.2%
growth inhibition [3]: -0.7%
growth inhibition [4]: -8.65%
growth inhibition [5]: -3.9%
growth inhibition [6]: -35.4%

NC(Cc1c[nH]c2ccc(O)cc12)C(=O)O (stereo unspecified)
growth inhibition [1]: -5.85%
growth inhibition [2]: -8.35%
growth inhibition [3]: -4.9%
growth inhibition [4]: 4.9%
growth inhibition [5]: -0.7%
growth inhibition [6]: -9.3%

COc1ccc2c(c1)C1Oc3ccccc3CC1(O)CO2 (stereo unspecified)
growth inhibition [1]: 14.4%
growth inhibition [2]: 6.75%
growth inhibition [3]: 21.3%
growth inhibition [4]: 26.5%
growth inhibition [5]: -6.3%
growth inhibition [6]: 51.5%

CCOc1ccc(NC(=O)c2ccccc2O)cc1
growth inhibition [1]: 26.9%
growth inhibition [2]: 14%
growth inhibition [3]: 17.7%
growth inhibition [4]: -9.05%
growth inhibition [5]: 17.3%
growth inhibition [6]: 43.3%

O=C(OCc1ccc([N+](=O)[O-])cc1)N1c2ccccc2[C@@]23O[C@]24CCC[C@H]3C#C/C=C\C#C[C@H]14
growth inhibition [1]: 22.1%
growth inhibition [2]: 25.2%
growth inhibition [3]: 2.45%
growth inhibition [4]: -13.6%
growth inhibition [5]: 9.85%
growth inhibition [6]: -32.6%

Clc1cc(Cl)c(Cl)c(Cl)c1Cl
growth inhibition [1]: -4.1%
growth inhibition [2]: -9.95%
growth inhibition [3]: -0.15%
growth inhibition [4]: 12.8%
growth inhibition [5]: -2.7%
growth inhibition [6]: 13.9%

COc1cc(O)c2c(c1)C(=O)C1=C(C2=O)[C@@H](C)OC(C)C1 (stereo partly specified)
growth inhibition [1]: -4.3%
growth inhibition [2]: 10.2%
growth inhibition [3]: 19.9%
growth inhibition [4]: 11.1%
growth inhibition [5]: 12.8%
growth inhibition [6]: 19.8%

COC(=O)CCN(CCC(=O)OC)C1CC1
growth inhibition [1]: -23.4%
growth inhibition [2]: -14.3%
growth inhibition [3]: -13.4%
growth inhibition [4]: 19.6%
growth inhibition [5]: 3.75%
growth inhibition [6]: -20.4%

COC(=O)c1cc2ccccc2n1C
growth inhibition [1]: -25.7%
growth inhibition [2]: -45.6%
growth inhibition [3]: -30.9%
growth inhibition [4]: 16.1%
growth inhibition [5]: -6.95%
growth inhibition [6]: -8.15%

c1ccc2cc3c(cc2c1)oc1cc2ccccc2cc13
growth inhibition [1]: -14.1%
growth inhibition [2]: -9.05%
growth inhibition [3]: -4.8%
growth inhibition [4]: -6.1%
growth inhibition [5]: -5.7%
growth inhibition [6]: -10%

C/C(CC(O)(C(F)(F)F)C(F)(F)F)=N\NC(N)=O
growth inhibition [1]: -38.5%
growth inhibition [2]: -44.5%
growth inhibition [3]: -22.5%
growth inhibition [4]: -1.45%
growth inhibition [5]: -5.35%
growth inhibition [6]: -15.8%

CCC/C=N\NS(=O)(=O)c1ccc(NC(C)=O)cc1
growth inhibition [1]: 4.65%
growth inhibition [2]: -28.4%
growth inhibition [3]: 11.6%
growth inhibition [4]: 12.6%
growth inhibition [5]: -43.7%
growth inhibition [6]: 27.2%

CCOC(=O)C1=C(C)Oc2cc3c(cc2C1c1ccc(OC)cc1)OCO3 (stereo unspecified)
growth inhibition [1]: 3.9%
growth inhibition [2]: 5.8%
growth inhibition [3]: 23.5%
growth inhibition [4]: -39.8%
growth inhibition [5]: 31.4%
growth inhibition [6]: 6.65%

CC(=O)CCC(CC(=O)O)C(C)C (stereo unspecified)
growth inhibition [1]: 12%
growth inhibition [2]: 0.05%
growth inhibition [3]: 14.9%
growth inhibition [4]: -9%
growth inhibition [5]: 4.8%
growth inhibition [6]: 24.1%

COC(=O)CCc1c[nH]c2ccc(N)cc12
growth inhibition [1]: -12.8%
growth inhibition [2]: -31.2%
growth inhibition [3]: -14.8%
growth inhibition [4]: 18.2%
growth inhibition [5]: -14.5%
growth inhibition [6]: -13.7%

O=C(CCC(=O)C1CCC/C1=N/O)Nc1ccc(Cl)cc1 (stereo unspecified)
growth inhibition [1]: -40.4%
growth inhibition [2]: -0.4%
growth inhibition [3]: 7.4%
growth inhibition [4]: 26.1%
growth inhibition [5]: 9.55%
growth inhibition [6]: 21.1%

c1ccc([P+](c2ccccc2)(c2ccccc2)C2c3ccccc3CCc3ccccc32)cc1
growth inhibition [1]: 99.6% (active)
growth inhibition [2]: 99.8% (active)
growth inhibition [3]: 99.5% (active)
growth inhibition [4]: 99.5% (active)
growth inhibition [5]: 99.4% (active)
growth inhibition [6]: 99.6% (active)

C=CCc1ccc(OC(=O)Nc2ccccc2)c(OC)c1
growth inhibition [1]: 55.9%
growth inhibition [2]: 25.2%
growth inhibition [3]: 31.4%
growth inhibition [4]: 13.9%
growth inhibition [5]: 33.5%
growth inhibition [6]: 23.4%

CN(C)S(=O)(=O)Oc1ccccc1N
growth inhibition [1]: 5.9%
growth inhibition [2]: -4.5%
growth inhibition [3]: 20.9%
growth inhibition [4]: 18.7%
growth inhibition [5]: -5.15%
growth inhibition [6]: 15.8%

CCC(CO)Nc1nncc2ccccc12 (stereo unspecified)
growth inhibition [1]: 2.4%
growth inhibition [2]: -3.45%
growth inhibition [3]: 1.35%
growth inhibition [4]: -31.5%
growth inhibition [5]: -10.6%
growth inhibition [6]: -12.3%

Oc1ccc(C2CCCC2)cc1
growth inhibition [1]: -9.15%
growth inhibition [2]: -30.1%
growth inhibition [3]: -22.1%
growth inhibition [4]: -14.7%
growth inhibition [5]: -12.7%
growth inhibition [6]: -17.4%
